Drawing on PubChem BioAssay (EPA / NIEHS), this text covers AC50 and outcome for 1 compound.

Inconclusive results are not listed. The source made the active and inactive calls. The calls were made as follows, unless noted: active = hit-call score of the fitted dose curve at least 0.9, where 1 is the maximum; inactive = score below 0.9.

Assay [1] can be described thus: STM_H9_OrnCyssISnorm_ratio: Stemina devTOX quickPredict H9 human embryonic stem cell (hESC)-based Assay for Ornithine (ORN):Cystine (CYSS) Ratio (AID 2283714; active = hit-call score of the fitted dose curve at least 0.9, where 1 is the maximum). Put shortly:
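Ratio of internal-standard-normalized ornithine to cystine, measured by UPLC-HRMS in spent media from the last 24 h. H9 cells kept pluripotent, dosed 72 h with daily media and compound renewal; DMSO 0.1% serves as baseline.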

Assay [2] in a line: Tanguay_ZF_120hpf_ActivityScore_legacy: (Legacy) Oregon State University Tanguay Lab 120 Hour Post-fertilization zebrafish Assay Score for Activity (AID 2283742; active = hit-call score of the fitted dose curve at least 0.9, where 1 is the maximum). Put shortly: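 Binary scoring of mortality and morphology by brightfield at 24 and 120 hpf, summarised into one activity score from 18 components relative to DMSO. Wild-type Tropical 5D zebrafish, chorion removed at 4 hpf, static exposure 6–120 hpf, 28 °C.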

The nature of assay [3]: ACEA_ER_AUC_viability: ACEA Biosciences xCELLigence Real-Time Cell Analysis on Estrogen Receptor Agonism for Viability (AID 2283782; active = hit-call score of the fitted dose curve at least 0.9, where 1 is the maximum;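 also: hit means loss of impedance signal meaning reduced cell growth or viability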). Put shortly:
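Viability endpoint: reduced impedance area under the curve relative to DMSO, recorded by real-time electrode sensing over ~80 h of continuous exposure. Duplicate plates of T47D in hormone-depleted medium; eight concentrations, 1:4 dilutions, 100 uM maximum.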

Assay [4] is described as follows: STM_H9_NormalizedViability: Cytotoxicity Assessment at 120 hours in the Stemina devTOX quickPredict H9 human embryonic stem cell (hESC)-based Assay (AID 2283784; active = hit-call score of the fitted dose curve at least 0.9, where 1 is the maximum). Put shortly: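 Here, H9 cells received test compound with daily medium renewal. Each plate included methotrexate references (1uM, 5 nM), 0.1% DMSO and media blanks; CellTiter-Fluor RFU was normalized to DMSO.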

A short description of assay [5]: CCTE_Shafer_MEA_acute_spike_number: CCTE's Neural Acute Assay for Total Number of Spikes, Shafer Lab (AID 2284008). Put shortly: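 Rat primary cortical neurons on 48-well MEA plates, DIV 13 or 15, at 37 C. 40 min baseline then 40 min with compound (0.03-40 uM); spikes detected at 8x rms noise, expressed as percent change from baseline.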
Assay [6] in a line: CCTE_Shafer_MEA_acute_firing_rate_mean: CCTE's Neural Acute Assay for Mean Firing Rate, Shafer Lab (AID 2284009).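 Also: analyzed for loss of signal so actives lower firing rate relative to DMSO.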 Put shortly: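 Primary rat cortical neurons on 16-electrode MEA wells were exposed on DIV 13 or 15 to compound (0.03-40 uM). Spike counts per recording time, averaged over electrodes, were compared between 40-min baseline and 40-min post-exposure recordings as percent change.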

Assay [7] in a line: CCTE_Harrill_HTTr_Viability_MCF7: CCTE's 6-hour Cell Viability Assessment for the High-Throughput Transcriptomics (HTTr) Platform, in MCF-7 cells cultured in DMEM + 10% fetal bovine serum, Harrill Lab (AID 2284010). Put shortly: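 Eight-point concentration series, six-hour exposure. Propidium iodide exclusion imaged to assess membrane integrity as a cytotoxicity readout; bidirectional fitting was done with DMSO as negative control and activity baseline.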

The nature of assay [8]: CCTE_Harrill_HTTr_Apoptosis_MCF7: CCTE's 6-hour Apoptosis Assessment for the High-Throughput Transcriptomics (HTTr) Platform, in MCF-7 cells cultured in DMEM + 10% fetal bovine serum, Harrill Lab (AID 2284011). Put shortly: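 MCF-7 cells in DMEM + 10% FBS exposed 6 h to chemicals over an eight-point dilution series. Caspase-3/7 activation imaged by high-content CellEvent Green staining; fitted bidirectionally versus DMSO.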

Assay [9] can be described thus: CCTE_Shafer_MEA_acute_burst_number: CCTE's Neural Acute Assay for Single-Electrode Bursts, Shafer Lab (AID 2284013). Put shortly: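 Primary rat cortical neurons on 16-electrode MEA wells, DIV 13 or 15, exposed to compound (0.03-40 uM; ≥3 wells); 40-min recordings at 37 C before and after treatment. Burst count expressed as percent change from baseline, DMSO as negative control.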

A short description of assay [10]: CCTE_Shafer_MEA_acute_burst_duration_mean: CCTE's Neural Acute Assay for Mean Burst Duration, Shafer Lab (AID 2284014).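 Also: hits are decreases in mean burst duration relative to DMSO controls.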 Put shortly: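 Mean burst duration was compared between a 40 min baseline and a 40 min recording in the presence of compound (0.03-40 uM, 37 C), giving percent change per well. Cultures were rat cortical neurons at DIV 13 or 15; wells needed ≥10 active electrodes.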

Assay [11] in a line: CCTE_Shafer_MEA_acute_per_burst_spike_number_mean: CCTE's Neural Acute Assay for Average Number of Spikes Per Burst, Shafer Lab (AID 2284015).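 Also: hits are decreases in mean spikes per burst versus baseline.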 Put shortly: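 Primary rat cortical neurons on 48-well MEA plates, treated on DIV 13 or 15 at 0.03-40 uM. Spontaneous activity recorded 40 min before and 40 min after compound at 37 C; percent change in mean spikes per single-electrode burst per well, fitted in the loss direction versus DMSO.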

A short description of assay [12]: CCTE_Shafer_MEA_acute_interburst_interval_mean: CCTE's Neural Acute Assay for Mean Interburst Interval, Shafer Lab (AID 2284016).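 Also: percent change of mean interburst interval versus each well's own pre-dose baseline; curves fitted for decrease in interburst interval relative to DMSO.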 Put shortly: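 Primary rat cortical neurons on 16-electrode MEA wells were recorded 40 min at baseline on DIV 13 or 15, then 40 min after compound (0.03-40 uM), at 37 C. Value is percent change in mean interburst interval per well, DMSO as negative control.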

A short description of assay [13]: CCTE_Shafer_MEA_acute_burst_percentage_mean: CCTE's Neural Acute Assay for Percentage of Spikes in a Burst, Shafer Lab (AID 2284017). Put shortly: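 Primary rat cortical neurons on 16-electrode MEA wells; 40 min baseline recorded at DIV 13 or 15, then 40 min after compound (0.03-40 uM) at 37 C. Well-mean fraction of spikes in single-electrode bursts; percent change from baseline, DMSO as negative control.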

Assay [14] in a line: CCTE_Shafer_MEA_acute_per_network_burst_spike_number_std: CCTE's Neural Acute Assay for Standard Deviation of Number of Spikes in a Network Burst, Shafer Lab (AID 2284020).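 Also: fitted for decrease in spike-number SD versus DMSO so actives lower it.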 Put shortly: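 Endpoint: percent change from 40 min baseline in standard deviation of spikes per network burst, after 40 min compound exposure (0.03-40 uM, 37 C). Cortical rat neurons on MEA at DIV 13 or 15; spikes detected at 8x rms noise, 300-5000 Hz band-pass.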

A short description of assay [15]: CCTE_Shafer_MEA_acute_per_network_burst_electrodes_number_mean: CCTE's Neural Acute Assay for Mean Number of Electrodes in a Network Burst, Shafer Lab (AID 2284021).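 Also: curves fitted for decreases only so hits reduce electrodes per burst.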 Put shortly: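 Rat primary cortical neurons on 48-well MEAs, DIV 13 or 15, were treated at 0.03-40 uM. Spikes were detected at 8x rms noise and recorded at 37 C. The mean electrodes per network burst in a 40 min exposure recording was expressed as percent change from a 40 min baseline.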

A short description of assay [16]: CCTE_Shafer_MEA_acute_network_burst_percentage: CCTE's Neural Acute Assay for Percentage of Network Bursts, Shafer Lab (AID 2284022).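 Also: curves fitted for loss so actives lower network burst percentage.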 Put shortly: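 Rat primary cortical neuron networks on 48-well MEA plates, DIV 13 or 15, treated acutely with compound (0.03-40 uM, at least three wells). Percent of spikes within network bursts compared between 40-min recordings before and during exposure at 37 C, expressed as percent change.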

Assay [17] in a line: CCTE_Shafer_MEA_acute_cross_correlation_HWHM: CCTE's Neural Acute Assay for Cross Correlation at Half Width at Half Maximum, Shafer Lab (AID 2284026).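 Also: spontaneous network firing of rat primary cortical neurons on multiwell microelectrode arrays; hits are a decrease in cross-correlogram half width relative to DMSO.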 Put shortly: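 Rat primary cortical neurons on 48-well MEA plates; 40-min baseline and 40-min post-exposure recordings at 37 C on DIV 13 or 15, compounds 0.03-40 uM. Spikes detected at 8x rms noise; percent change in cross-correlogram HWHM per well vs baseline.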

Assay [18] in a line: CCTE_Shafer_MEA_acute_AB: CCTE's Alamar Blue Assay for Cytotoxicity in the Neural Acute Assay, Shafer Lab (AID 2284069; active = hit-call score of the fitted dose curve at least 0.9, where 1 is the maximum;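 also: active compounds lower the viability signal compared with DMSO wells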). Put shortly: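 Read-out: resazurin fluorescence (ex 544, em 590 nm) after CTB reagent at 1:6 dilution in fresh media. Cells: primary rat cortical neuron networks, DIV 13 or 15, chemically exposed on MEA plates; DMSO as negative control/baseline.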
On the technique in general: The colour change of resazurin is a common sign of viable cells or microbes.

Assay [19] deals with IYD (gene 389434). Briefly: CCTE_GLTED_hIYD: CCTE's human Iodotyrosine Deiodinase (xIYD) Inhibition Assay, Great Lakes Toxicology and Ecology Division (GLTED) Lab (AID 2284317; active = hit-call score of the fitted dose curve at least 0.9, where 1 is the maximum;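 also: cell-free human IYD enzyme made in baculovirus insect cells; iodide freed from monoiodotyrosine measured by cerium arsenite color change at 420 nm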). Put shortly: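 Iodide liberated from monoiodotyrosine by baculovirus-expressed human IYD over 3 h was determined colorimetrically (Sandell-Kolthoff, 420 nm) after Dowex separation; inhibition is loss of signal versus DMSO.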

As a reminder, the AC50 is the concentration at which the activity in the assay is half-maximal. In the case of `c1cc[n+]2c(c1)-c1cccc[n+]1CC2`, the AC50 is 2.36 µM (active) in assay [1], 22.8 µM (active) in assay [3], 7.82 µM (active) in [4] and 11.4 µM (active) in assay [19]. Moreover, the result in assay [2], in [5], in [6], in assay [7], in assay [8] and in [9] was inactive. In addition, the call in assay [10], in [11], in [12], in [13], in assay [14] and in assay [15] was inactive. Also, the result in [16], in [17] and in assay [18] was inactive.
